For 17 compounds, inhibition results are on record in ChEMBL document CHEMBL1961873, “Compounds: GSK PKIS; Assays: Nanosyn kinase panel” (2012).

The structures appear in SMILES notation.

The target in test [1] is Platelet-derived growth factor receptor beta (Homo sapiens) (UniProt P09619). Particulars: at 1 µM.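 Also: each value is a mean percent inhibition.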
For test [2], the target named is Tyrosine-protein kinase FRK (Homo sapiens) (UniProt P42685). The conditions noted are these: at 0.1 µM.
For test [3] the target is unchanged. The conditions noted are these: at 1 µM.
Test [4] deals with Protein-tyrosine kinase 2-beta (Homo sapiens) (UniProt Q14289). Particulars: at 0.1 µM.
Protein-tyrosine kinase 2-beta (Homo sapiens), sequence (Q14289 whole entry, looked up): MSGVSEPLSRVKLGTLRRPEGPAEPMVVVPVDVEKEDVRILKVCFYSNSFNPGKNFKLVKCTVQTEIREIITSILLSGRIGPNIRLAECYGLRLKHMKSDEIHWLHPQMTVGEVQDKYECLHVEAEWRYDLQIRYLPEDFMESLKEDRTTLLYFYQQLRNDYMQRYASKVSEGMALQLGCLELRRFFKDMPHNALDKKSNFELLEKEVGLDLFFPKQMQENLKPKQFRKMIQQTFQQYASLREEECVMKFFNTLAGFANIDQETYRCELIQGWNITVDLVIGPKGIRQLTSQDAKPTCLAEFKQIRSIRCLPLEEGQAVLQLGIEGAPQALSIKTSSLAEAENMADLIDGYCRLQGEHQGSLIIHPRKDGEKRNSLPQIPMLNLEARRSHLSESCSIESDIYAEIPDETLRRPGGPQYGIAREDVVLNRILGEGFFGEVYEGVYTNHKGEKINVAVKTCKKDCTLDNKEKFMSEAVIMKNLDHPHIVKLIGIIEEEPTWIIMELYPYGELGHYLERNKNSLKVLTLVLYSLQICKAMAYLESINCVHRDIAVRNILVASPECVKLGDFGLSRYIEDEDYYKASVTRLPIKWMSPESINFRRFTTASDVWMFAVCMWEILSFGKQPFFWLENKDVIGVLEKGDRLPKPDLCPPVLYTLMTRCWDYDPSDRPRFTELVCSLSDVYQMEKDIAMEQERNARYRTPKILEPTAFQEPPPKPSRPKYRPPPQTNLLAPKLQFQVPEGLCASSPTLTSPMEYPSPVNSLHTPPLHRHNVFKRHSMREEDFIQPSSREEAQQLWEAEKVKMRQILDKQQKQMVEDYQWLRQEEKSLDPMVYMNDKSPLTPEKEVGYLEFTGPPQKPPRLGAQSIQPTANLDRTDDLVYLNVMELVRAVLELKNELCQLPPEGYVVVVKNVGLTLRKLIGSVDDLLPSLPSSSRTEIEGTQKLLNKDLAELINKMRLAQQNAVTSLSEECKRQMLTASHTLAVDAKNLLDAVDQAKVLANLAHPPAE
Test [5] has the same target. Particulars: at 1 µM.
For test [6], the target named is Proto-oncogene tyrosine-protein kinase receptor Ret (Homo sapiens) (UniProt P07949). Particulars: at 0.1 µM.
Proto-oncogene tyrosine-protein kinase receptor Ret (Homo sapiens), sequence (P07949 whole entry): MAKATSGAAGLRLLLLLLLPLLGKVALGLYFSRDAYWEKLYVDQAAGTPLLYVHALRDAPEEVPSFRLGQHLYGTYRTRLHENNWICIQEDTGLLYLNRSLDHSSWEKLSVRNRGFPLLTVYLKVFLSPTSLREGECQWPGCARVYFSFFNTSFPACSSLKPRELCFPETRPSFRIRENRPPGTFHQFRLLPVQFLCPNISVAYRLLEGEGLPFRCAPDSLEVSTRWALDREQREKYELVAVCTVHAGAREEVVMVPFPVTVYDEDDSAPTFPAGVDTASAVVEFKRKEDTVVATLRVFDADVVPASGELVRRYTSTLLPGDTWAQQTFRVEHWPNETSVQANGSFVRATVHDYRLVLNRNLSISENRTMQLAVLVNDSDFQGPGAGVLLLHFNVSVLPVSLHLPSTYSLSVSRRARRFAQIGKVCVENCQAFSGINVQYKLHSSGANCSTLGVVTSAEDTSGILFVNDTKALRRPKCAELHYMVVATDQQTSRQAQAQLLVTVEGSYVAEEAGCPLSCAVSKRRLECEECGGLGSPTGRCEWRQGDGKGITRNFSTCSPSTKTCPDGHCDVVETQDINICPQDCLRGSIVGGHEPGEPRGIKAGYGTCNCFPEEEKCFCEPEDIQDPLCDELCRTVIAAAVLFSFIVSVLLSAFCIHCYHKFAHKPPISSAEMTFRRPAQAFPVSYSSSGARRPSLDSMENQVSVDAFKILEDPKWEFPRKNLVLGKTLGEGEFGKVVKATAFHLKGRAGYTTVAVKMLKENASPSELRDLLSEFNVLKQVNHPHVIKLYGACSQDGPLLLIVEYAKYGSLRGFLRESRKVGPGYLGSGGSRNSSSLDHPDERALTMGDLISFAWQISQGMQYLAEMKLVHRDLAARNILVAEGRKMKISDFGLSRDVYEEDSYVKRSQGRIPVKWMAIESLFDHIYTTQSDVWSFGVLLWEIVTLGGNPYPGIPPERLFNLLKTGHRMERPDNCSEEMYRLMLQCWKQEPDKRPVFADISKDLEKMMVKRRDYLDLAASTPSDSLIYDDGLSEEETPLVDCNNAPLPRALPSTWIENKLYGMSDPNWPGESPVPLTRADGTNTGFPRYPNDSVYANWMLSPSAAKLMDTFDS
For test [7] the target is unchanged. The conditions noted are these: at 1 µM.
Test [8] relates to Proto-oncogene tyrosine-protein kinase receptor Ret (Homo sapiens), P07949 [V804L]. Particulars: at 0.1 µM.
Proto-oncogene tyrosine-protein kinase receptor Ret (Homo sapiens), P07949 [V804L], sequence (P07949 whole entry V804L): as the sequence (P07949 whole entry) above, with V804L counted along it
For test [9] the test system is unchanged. The conditions noted are these: at 1 µM.
For test [10], the system named is Proto-oncogene tyrosine-protein kinase receptor Ret (Homo sapiens), P07949 [Y791F]. Particulars: at 0.1 µM.
Proto-oncogene tyrosine-protein kinase receptor Ret (Homo sapiens), P07949 [Y791F], sequence (P07949 whole entry Y791F): as the sequence (P07949 whole entry) above, with Y791F counted along it

Platelet-derived growth factor receptor beta (Homo sapiens), sequence (P09619 whole entry): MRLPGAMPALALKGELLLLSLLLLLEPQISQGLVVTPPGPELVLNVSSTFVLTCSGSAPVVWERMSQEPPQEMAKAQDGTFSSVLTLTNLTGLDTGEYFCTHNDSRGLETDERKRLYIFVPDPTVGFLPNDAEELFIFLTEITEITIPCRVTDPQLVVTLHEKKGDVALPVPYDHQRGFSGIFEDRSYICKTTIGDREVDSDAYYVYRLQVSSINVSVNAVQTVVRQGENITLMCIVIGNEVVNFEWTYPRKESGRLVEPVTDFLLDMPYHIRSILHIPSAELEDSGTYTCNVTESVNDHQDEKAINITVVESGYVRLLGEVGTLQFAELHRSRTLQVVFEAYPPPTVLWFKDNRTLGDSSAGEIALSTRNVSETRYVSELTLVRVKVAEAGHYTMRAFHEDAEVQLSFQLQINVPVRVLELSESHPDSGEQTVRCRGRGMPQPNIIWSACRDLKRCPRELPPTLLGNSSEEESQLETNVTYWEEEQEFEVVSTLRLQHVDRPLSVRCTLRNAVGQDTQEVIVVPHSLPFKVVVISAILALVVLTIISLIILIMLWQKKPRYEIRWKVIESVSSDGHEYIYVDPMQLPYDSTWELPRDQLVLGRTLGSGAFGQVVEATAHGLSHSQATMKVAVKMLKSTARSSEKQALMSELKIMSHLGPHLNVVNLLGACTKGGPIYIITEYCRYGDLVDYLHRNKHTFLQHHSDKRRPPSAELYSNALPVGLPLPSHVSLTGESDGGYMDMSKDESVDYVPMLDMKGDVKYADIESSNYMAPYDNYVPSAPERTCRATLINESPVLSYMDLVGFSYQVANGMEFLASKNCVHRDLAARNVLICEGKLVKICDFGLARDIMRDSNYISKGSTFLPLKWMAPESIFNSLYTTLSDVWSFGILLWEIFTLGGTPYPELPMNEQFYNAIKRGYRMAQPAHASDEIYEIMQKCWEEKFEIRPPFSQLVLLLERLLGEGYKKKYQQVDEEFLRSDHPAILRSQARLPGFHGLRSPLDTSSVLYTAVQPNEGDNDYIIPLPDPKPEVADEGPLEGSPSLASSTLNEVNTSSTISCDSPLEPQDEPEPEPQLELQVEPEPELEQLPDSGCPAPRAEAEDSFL
Tyrosine-protein kinase FRK (Homo sapiens), sequence (P42685 whole entry): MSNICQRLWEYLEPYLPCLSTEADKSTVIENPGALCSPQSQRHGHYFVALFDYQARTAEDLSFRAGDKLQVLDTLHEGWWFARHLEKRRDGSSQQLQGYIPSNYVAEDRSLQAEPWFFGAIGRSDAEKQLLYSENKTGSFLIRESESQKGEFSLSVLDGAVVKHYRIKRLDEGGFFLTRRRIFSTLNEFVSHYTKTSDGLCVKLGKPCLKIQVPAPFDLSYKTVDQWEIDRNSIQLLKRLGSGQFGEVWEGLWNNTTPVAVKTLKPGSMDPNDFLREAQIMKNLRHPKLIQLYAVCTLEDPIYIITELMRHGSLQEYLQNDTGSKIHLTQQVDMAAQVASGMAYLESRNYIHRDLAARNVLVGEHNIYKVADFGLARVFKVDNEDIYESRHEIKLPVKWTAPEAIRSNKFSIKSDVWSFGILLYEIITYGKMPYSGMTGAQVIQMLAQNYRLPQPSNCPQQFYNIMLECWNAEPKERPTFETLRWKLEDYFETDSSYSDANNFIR

Turning to `COc1cc(Nc2ncc3c(C)nc(-c4cccc(C(F)(F)F)c4)n3n2)cc(OC)c1OC`, the inhibition in test [1] was 38%; in test [2], 1.36%; in test [3], 0.31%; in test [4] it was 11.8%; in test [5] it was 39.6%; in test [6], 7.14%. In addition, the inhibition in [7] worked out at 39.1%; in [8], 16.7%; in [9] it was 57.4%; in test [10] it was 8.01%.

Consider `O=C1Nc2ccccc2/C1=C/Nc1ccc(-n2cncn2)cc1`, for which the inhibition in test [1] was 33.4%; in test [2], 2.78%; in test [3], 3.04%; in test [4], 11.7%; in test [5] it was 24.7%; in [6], 15.4%. Besides, the inhibition in [7] came out at 48.6%; in test [8], 20.2%; in test [9], 67.3%; in test [10] it was 12.9%.

On to `Fc1ccc(-c2c(-c3ccncc3)nc3n2CCS3)cc1`, for which the inhibition was 5.75% in test [1]; 1.6% in test [2]; 2.05% in [3]; 10.7% in test [4]; 4.18% in test [5]; 1.13% in [6]. Also, the inhibition in test [7] was 7.86%; in test [8], 3.1%; in [9], 6.64%; in test [10] it was 3.14%.

With `COc1cc(N2CCN(C(C)C)CC2)ccc1Nc1nc(Nc2ccc(F)cc2C(=O)NC[C@@H](O)CO)c2cc[nH]c2n1`, the inhibition in test [1] is 5.07%; in test [2] it was 2.85%; in [3], 4.03%; in test [4] it was 87.3%; in test [5], 96.5%; in test [6], 5.61%. Besides, the inhibition worked out at 8.19% in [7], 5.31% in test [8], 18.4% in test [9] and 6.02% in test [10].

In the case of `Nc1nccc(-c2c(-c3ccc(F)cc3)ncn2C2CCC(O)CC2)n1` (stereo not given), the inhibition is 30.3% in [1]; -0.89% in [2]; 5.08% in test [3]; -2.8% in test [4]; 2.44% in test [5]; 3.09% in test [6]. Also, the inhibition in test [7] is 19.3%; in test [8], 0.11%; in test [9], 5.11%; in test [10], 3.7%.

As for `Cc1nnc(-c2ccc(C)c(-c3ccc(C(=O)NCc4ccc(Cl)cc4)cc3)c2)o1`, the inhibition in test [1] is 3.27%; in test [2] it was 1.52%; in test [3], 2.43%; in [4], 6.59%; in test [5] it was 10.6%; in test [6] it was 8.83%. The inhibition in [7] amounted to 2.3%; in [8] it was 2.03%; in [9] it was 2.91%; in [10], 1.1%.

`Fc1ccc(-c2ncn(C3CCNCC3)c2-c2ccnc(Oc3ccc4c(c3)OCO4)n2)cc1`: the inhibition in test [1] came out at 12.7%; in test [2] it was 3.01%; in [3] it was 4.4%; in test [4] it was 7%; in [5] it was 9.57%; in test [6], 3.97%. Also, the inhibition was found to be 6.88% in test [7], 9.21% in test [8], 12.4% in [9] and 14.5% in test [10].

Turning to `CS(=O)(=O)CCNCc1ccc(-c2ccc3ncnc(Nc4ccc(OCc5ccccc5)c(Br)c4)c3c2)o1`, the inhibition in test [1] amounted to 7.34%; in test [2], 2.64%; in test [3] it was 3.25%; in test [4], 3.86%; in test [5], 10.1%; in test [6], 7.14%. Besides, the inhibition in test [7] turned out to be 4.94%; in test [8] it was 2.03%; in test [9] it was 4.43%; in [10], 9.28%.

Turning to `O=C1NC(=O)C(c2cccc(Cl)c2)=C1Nc1ccc(Cl)c(C(=O)O)c1`, the inhibition in test [1] was 8.9%; in test [2] it was -0.46%; in test [3], 2.48%; in test [4], 7.05%; in test [5], 6.6%; in test [6], 7.27%. In addition, the inhibition in test [7] turned out to be 3.52%; in test [8], 5.17%; in [9], 7.71%; in test [10] it was 3.26%.

Turning to `NC(=O)c1ccc(Oc2nccc(-c3c(-c4ccc(F)cc4)ncn3C3CCNCC3)n2)cc1`, the inhibition in [1] is 6.41%; in test [2], 2.8%; in test [3], 4.67%; in test [4] it was -0.03%; in test [5], 10.9%; in [6], 1.55%. Besides, the inhibition in test [7] was found to be 2.99%; in [8], 2.2%; in test [9] it was 5.79%; in test [10], 3.11%.

As for `CS(=O)(=O)CCNCc1cc(-c2cc3c(Nc4ccc(OCc5cccc(F)c5)c(Cl)c4)ncnc3s2)cs1`, the inhibition was 11.2% in test [1]; 4.58% in [2]; 3.68% in [3]; 4.47% in test [4]; 4.63% in [5]; 7.3% in test [6]. For the same compound, the inhibition is 7.36% in [7], 4.33% in test [8], 7.85% in test [9] and 8.47% in test [10].

As for `Fc1ccc(-c2ncn(CCCN3CCOCC3)c2-c2ccncc2)cc1`, the inhibition was 6.02% in test [1]; 0.05% in [2]; -1.57% in test [3]; 0.29% in [4]; -0.89% in [5]; 0.8% in test [6]. Besides, the inhibition was 2.72% in test [7], -0.64% in test [8], 0.11% in test [9] and 2.85% in test [10].

Turning to `C[C@@H](Oc1cc(-n2cnc3ccc(OC4CCN(C)CC4)cc32)sc1C(N)=O)c1ccccc1Cl`, the inhibition turned out to be 70.8% in test [1]; 3.35% in test [2]; 3.66% in test [3]; 4.13% in test [4]; 11.7% in [5]; 3.19% in [6]. In addition, the inhibition stood at 16.5% in [7], 2.32% in test [8], 15.8% in [9] and 6.79% in [10].

As for `COc1cc2ncn(-c3cc(OCc4cccs4)c(C(N)=O)s3)c2cc1OC`, the inhibition in [1] came to 72.5%; in [2] it was 1.41%; in test [3], 1.32%; in test [4] it was 3.08%; in test [5], 6.94%; in test [6] it was 11.9%. The inhibition came to 43.5% in test [7], 7.23% in [8], 24.7% in test [9] and 15% in test [10].

On to `COc1cccc(/C=N/Nc2ncnc3c2cnn3-c2cccc(OC)c2)c1`, for which the inhibition stood at 11% in [1]; 2.06% in test [2]; 3.36% in test [3]; 1% in test [4]; 10.2% in test [5]; 0.27% in test [6]. The inhibition came to 6.95% in test [7], 0.36% in [8], 1.63% in test [9] and 3.95% in test [10].

As to `CCc1nccc2c1nc(-c1nonc1N)n2CC`, the inhibition was 14% in [1]; 0.24% in [2]; -0.39% in [3]; 3.87% in test [4]; 0.03% in [5]; 0.76% in test [6]. Also, the inhibition in [7] was 9.96%; in test [8], 4.16%; in [9], 1.71%; in test [10], 3.64%.

As for `N#Cc1ccc(Oc2nccc(-c3c(-c4ccc(F)cc4)ncn3C3CCNCC3)n2)cc1`, the inhibition in test [1] was 5.37%; in [2], 2.75%; in test [3], 4.03%; in test [4], 6.64%; in test [5], 13.4%; in [6], 6.33%. For the same compound, the inhibition worked out at 4.32% in test [7], 3.48% in test [8], 4.02% in test [9] and 6.66% in test [10].
